PubChem BioAssay
Activity calls are given as the source filed them.

Tests used:
[1] = tested on: Plasmodium falciparum Sir2 (PF13_0152, Sir2A); test: pfSir2 binders on small-molecule microarrays, primary screen, biochemical, small-molecule microarray, 635 nm fluorescence (AID 1098); settings: small-molecule microarray binding, fluorescence 635 nm; higher = more signal;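 also: score merges spot fluorescence intensity with its signal-to-noise ratio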
[2] = small-molecule microarray binders of probe aDKK1, primary screen, biochemical, biotinylated probe, 635/667 nm fluorescence (AID 1099); settings: higher = more signal;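 also: score merges 667nm spot fluorescence with signal to noise across triplicate slides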
[3] = small-molecule microarray binders of probe aCHRDL2, primary screen, biochemical, biotinylated probe, 635/667 nm fluorescence (AID 1100); settings: higher = more signal
[4] = splicing luciferase reporter signal modulators, primary screen, spliceosome inhibition project, cell-based, HEK293, splice +/- reporter (AID 1101); settings: luminescence, 24 h, higher = more signal, called active from +8 up or from −8 down;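 also: HEK293 cells carrying a splicing-competent luciferase reporter gene; test concentration not given here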
[5] = molecular target: Fibroblast growth factor 10 (Homo sapiens) (UniProt O15520); test: FGF10 binders on small-molecule microarrays, primary screen, biochemical, small-molecule microarray, 635 nm fluorescence (AID 1102); settings: FGF10 binding, fluorescence 635 nm, higher = more signal
[6] = tested on: glycogen synthase kinase-3 (GSK3A per assay name; protocol says GSK3B); test: GSK3 binders on small-molecule microarrays, primary screen, biochemical, small-molecule microarray, 635 nm fluorescence, GSK3A (AID 1103); settings: small-molecule microarray binding, fluorescence 635 nm; higher = more signal; also: the record names both GSK3A and GSK3B
[7] = molecular target: Epidermal growth factor receptor (Homo sapiens) (UniProt P00533); test: EGFR binders on small-molecule microarrays, primary screen, biochemical, small-molecule microarray, 635 nm fluorescence (AID 1104); settings: EGFR binding, higher = more signal;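 also: score merges 667 nm emission intensity with spot signal to noise over triplicate slides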
[8] = molecular target: Follistatin-related protein 3 (Homo sapiens) (UniProt O95633); test: FSTL3 binders on small-molecule microarrays, primary screen, biochemical, small-molecule microarray, 635 nm fluorescence (AID 1105); settings: FSTL3 binding, higher = more signal;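 also: score merges emission near 667 nm and signal to noise per printed spot across three slides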
[9] = molecular target: Dickkopf-related protein 1 (Homo sapiens) (UniProt O94907); test: DKK1 binders on small-molecule microarrays, primary screen, biochemical, small-molecule microarray, 635 nm fluorescence scan (AID 1106); settings: DKK1 binding, higher = more signal;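 also: score merges emission near 667 nm with signal to noise over three replicate slides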
[10] = tested on: Inhibin beta A chain (activin A); test: INHBA (activin A) binders on microarrays, primary screen, biochemical, small-molecule microarray, 635 nm fluorescence scan (AID 1107); settings: small-molecule microarray binding, higher = more signal;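 also: mouse activin A protein probed at 4.33 µg/mL on printed slides; score merges bound-protein fluorescence near 667 nm with spot signal-to-noise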
[11] = tested on: Human papillomavirus type 1a protein E7 (residues 44-93); test: HPV1a E7 fragment binders on microarrays, primary screen, biochemical, small-molecule microarray, residues 44-93, 635 nm fluorescence (AID 1108); settings: small-molecule microarray binding, fluorescence 635 nm; higher = more signal;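 also: E7 fragment applied at 1 µg/mL in TBST for 1 h at 4 C; score combines spot fluorescence with its signal to noise ratio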
[12] = modulators of HCV replicon luciferase signal, primary screen, HCV replication inhibitor project, Huh7 cells, luciferase reporter (AID 1109); settings: 48 h, higher = more signal;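 also: huh7 hepatoma cells harbouring a luciferase neomycin HCV replicon reporter; luciferase luminescence as measure of HCV replicon replication; test concentration not given here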
[13] = molecular target: Left-right determination factor 2 (Homo sapiens) (UniProt O00292); test: LEFTY2 binders on small-molecule microarrays, primary screen, biochemical, small-molecule microarray, 635 nm fluorescence scan (AID 1110); settings: LEFTY2 binding, higher = more signal
[14] = molecular target: Calmodulin-1 (Homo sapiens) (UniProt P0DP23); test: CALM1 binders on microarrays, EGTA buffer, profiling panel, biochemical, small-molecule microarray, Cy5-labelled CALM1 (AID 1111); settings: Cy5-CALM1 binding fluorescence, higher = more signal;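 also: labelled calmodulin applied in Tris saline Tween buffer holding calcium plus EGTA and DTT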
[15] = molecular target: Calmodulin-1 (Homo sapiens) (UniProt P0DP23); test: calcium-bound CALM1 binders on microarrays, profiling panel, artefact control for SMM control-protein annotation, biochemical, small-molecule microarray, Cy5-labelled CALM1, plus calcium (AID 1112); settings: Cy5-CALM1 binding fluorescence, higher = more signal;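 also: score merges spot fluorescence with signal to noise from triplicate slides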
[16] = small-molecule microarray binders of probe aWnt5a, primary screen, biochemical, biotinylated probe, 635/667 nm fluorescence (AID 1113); settings: higher = more signal;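 also: score merges 667 nm fluorescence intensity with signal-to-noise per printed feature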
[17] = small-molecule microarray binders of probe aShh, primary screen, biochemical, biotinylated probe, 635/667 nm fluorescence (AID 1114); settings: higher = more signal;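 also: probe is biotin-labelled aShh protein from a stem cell growth factor screen; measures binding of labelled protein to compounds printed on the slide; score merges feature fluorescence at 667 nm with signal-to-noise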
[18] = small-molecule microarray binders of probe aNog, primary screen, biochemical, biotinylated probe, 635/667 nm fluorescence (AID 1115); settings: higher = more signal;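 also: probe is biotinylated aNog protein used at 0.15 µg/mL for 1 h at 4 C; z-score combines 667 nm fluorescence of each spot with its signal to noise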
[19] = molecular target: Torsin-1A-interacting protein 1 (Homo sapiens) (UniProt Q5JTV8); test: LAP1 binders from COS7 cell lysate, primary screen, small-molecule microarray, 635/667 nm fluorescence (AID 1116); settings: COS7-hLAP1 lysate binding, 635 nm fluorescence, higher = more signal
[20] = molecular target: Alpha-bungarotoxin (Bungarus multicinctus) (UniProt P60615); test: alpha-bungarotoxin binders on microarray, profiling panel, artefact control for SMM control protein annotation, biochemical, small-molecule microarray, Alexa647 label, 635/667 nm fluorescence (AID 1117); settings: alpha-BTX-A647 binding fluorescence, higher = more signal
Alpha-bungarotoxin (Bungarus multicinctus), sequence (P60615 whole entry, looked up): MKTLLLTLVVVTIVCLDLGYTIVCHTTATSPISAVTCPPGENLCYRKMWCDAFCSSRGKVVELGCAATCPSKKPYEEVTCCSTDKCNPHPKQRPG

Torsin-1A-interacting protein 1 (Homo sapiens), sequence (Q5JTV8 whole entry, looked up): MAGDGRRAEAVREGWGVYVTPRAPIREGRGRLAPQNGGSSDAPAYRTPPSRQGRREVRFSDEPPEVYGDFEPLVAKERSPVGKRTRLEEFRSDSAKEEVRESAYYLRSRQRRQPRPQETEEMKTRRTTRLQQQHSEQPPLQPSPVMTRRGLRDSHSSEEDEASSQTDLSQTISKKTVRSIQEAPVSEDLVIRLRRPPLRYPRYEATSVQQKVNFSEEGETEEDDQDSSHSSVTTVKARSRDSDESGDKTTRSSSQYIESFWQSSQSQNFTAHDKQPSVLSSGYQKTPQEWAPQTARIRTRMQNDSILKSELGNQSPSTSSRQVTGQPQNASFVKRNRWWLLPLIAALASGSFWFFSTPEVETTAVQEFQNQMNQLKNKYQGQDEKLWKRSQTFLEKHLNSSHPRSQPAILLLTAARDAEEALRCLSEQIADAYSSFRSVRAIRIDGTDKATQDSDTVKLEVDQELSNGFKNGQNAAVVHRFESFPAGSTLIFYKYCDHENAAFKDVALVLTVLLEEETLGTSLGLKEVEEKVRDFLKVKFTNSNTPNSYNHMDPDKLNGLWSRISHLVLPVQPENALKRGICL
Dickkopf-related protein 1 (Homo sapiens), sequence (O94907 whole entry, looked up): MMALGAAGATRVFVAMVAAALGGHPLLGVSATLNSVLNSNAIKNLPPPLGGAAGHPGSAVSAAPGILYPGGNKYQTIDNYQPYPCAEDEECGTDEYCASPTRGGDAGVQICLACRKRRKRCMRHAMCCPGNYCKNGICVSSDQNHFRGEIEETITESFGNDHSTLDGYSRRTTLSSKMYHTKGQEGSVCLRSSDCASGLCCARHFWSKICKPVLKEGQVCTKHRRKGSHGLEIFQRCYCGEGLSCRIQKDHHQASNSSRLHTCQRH
Fibroblast growth factor 10 (Homo sapiens), sequence (O15520 whole entry, looked up): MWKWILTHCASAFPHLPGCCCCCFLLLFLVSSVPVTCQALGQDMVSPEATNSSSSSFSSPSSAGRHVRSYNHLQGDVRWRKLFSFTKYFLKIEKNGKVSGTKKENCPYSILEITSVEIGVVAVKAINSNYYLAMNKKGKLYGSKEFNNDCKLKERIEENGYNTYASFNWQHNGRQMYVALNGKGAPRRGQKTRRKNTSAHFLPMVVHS
Epidermal growth factor receptor (Homo sapiens), sequence (P00533 whole entry, looked up): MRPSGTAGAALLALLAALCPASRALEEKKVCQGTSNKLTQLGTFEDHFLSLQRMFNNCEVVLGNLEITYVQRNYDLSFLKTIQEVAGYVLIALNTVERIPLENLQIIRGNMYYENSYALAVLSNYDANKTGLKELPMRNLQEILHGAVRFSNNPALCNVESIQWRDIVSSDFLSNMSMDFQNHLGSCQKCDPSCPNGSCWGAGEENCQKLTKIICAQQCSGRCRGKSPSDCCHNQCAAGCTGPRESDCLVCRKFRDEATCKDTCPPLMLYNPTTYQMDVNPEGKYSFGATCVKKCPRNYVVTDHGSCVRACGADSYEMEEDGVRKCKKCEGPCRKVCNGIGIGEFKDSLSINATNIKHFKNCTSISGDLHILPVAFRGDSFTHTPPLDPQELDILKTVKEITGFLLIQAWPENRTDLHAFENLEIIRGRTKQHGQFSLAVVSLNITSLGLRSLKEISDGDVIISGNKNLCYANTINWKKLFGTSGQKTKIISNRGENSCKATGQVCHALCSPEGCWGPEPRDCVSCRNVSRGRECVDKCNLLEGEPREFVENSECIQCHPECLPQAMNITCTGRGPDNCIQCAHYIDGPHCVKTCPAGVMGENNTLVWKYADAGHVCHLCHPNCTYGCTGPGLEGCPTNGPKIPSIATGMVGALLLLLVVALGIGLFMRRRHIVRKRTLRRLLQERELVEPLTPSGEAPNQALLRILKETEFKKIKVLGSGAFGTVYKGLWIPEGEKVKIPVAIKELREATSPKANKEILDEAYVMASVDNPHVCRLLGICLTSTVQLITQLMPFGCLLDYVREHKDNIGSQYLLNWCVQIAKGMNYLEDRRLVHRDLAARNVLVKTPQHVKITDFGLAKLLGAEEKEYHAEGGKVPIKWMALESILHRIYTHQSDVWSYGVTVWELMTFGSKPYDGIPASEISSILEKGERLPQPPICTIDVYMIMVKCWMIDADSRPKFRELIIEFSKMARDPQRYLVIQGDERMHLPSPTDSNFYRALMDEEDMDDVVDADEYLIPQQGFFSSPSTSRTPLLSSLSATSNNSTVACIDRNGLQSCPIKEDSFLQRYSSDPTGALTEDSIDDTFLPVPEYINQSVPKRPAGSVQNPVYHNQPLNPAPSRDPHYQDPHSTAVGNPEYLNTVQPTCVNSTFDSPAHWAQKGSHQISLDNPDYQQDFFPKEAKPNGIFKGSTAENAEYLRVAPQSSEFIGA
Left-right determination factor 2 (Homo sapiens), sequence (O00292 whole entry, looked up): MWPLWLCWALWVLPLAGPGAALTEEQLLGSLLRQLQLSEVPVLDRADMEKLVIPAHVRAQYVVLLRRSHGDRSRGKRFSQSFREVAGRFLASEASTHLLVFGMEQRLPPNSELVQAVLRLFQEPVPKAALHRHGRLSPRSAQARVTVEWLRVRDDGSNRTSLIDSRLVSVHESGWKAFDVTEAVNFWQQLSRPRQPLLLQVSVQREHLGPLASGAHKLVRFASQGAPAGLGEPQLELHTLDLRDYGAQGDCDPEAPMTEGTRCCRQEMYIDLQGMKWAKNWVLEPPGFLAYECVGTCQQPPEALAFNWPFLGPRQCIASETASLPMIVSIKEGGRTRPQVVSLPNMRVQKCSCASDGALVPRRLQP
Follistatin-related protein 3 (Homo sapiens), sequence (O95633 whole entry, looked up): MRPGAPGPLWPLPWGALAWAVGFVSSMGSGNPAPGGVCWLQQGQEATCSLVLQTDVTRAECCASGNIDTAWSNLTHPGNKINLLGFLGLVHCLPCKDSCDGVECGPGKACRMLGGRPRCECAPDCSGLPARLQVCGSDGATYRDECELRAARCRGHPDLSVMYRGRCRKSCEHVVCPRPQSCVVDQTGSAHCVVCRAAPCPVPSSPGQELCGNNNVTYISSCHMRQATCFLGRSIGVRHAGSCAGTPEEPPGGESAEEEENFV

SMILES | composite z-score [1] | composite z-score [2] | composite z-score [3] | z-score [4] | composite z-score [5] | composite z-score [6] | composite z-score [7] | composite z-score [8] | composite z-score [9] | composite z-score [10] | composite z-score [11] | z-score [12] | composite z-score [13] | composite z-score [14] | composite z-score [15] | composite z-score [16] | composite z-score [17] | composite z-score [18] | composite z-score [19] | composite z-score [20]
COc1ccc([Si](C)(C)[C@H]2[C@H](CC(=O)N(CCO)Cc3ccccc3)O[C@@]3(C(=O)N(Cc4cccc(N5C(=O)COc6ccccc65)c4)c4ccccc43)[C@@H]2C)cc1 | 1.29 | -0.209 | 0.202 | -2.08 (inactive) | 0.963 | 0.183 | 0.456 | 0.628 | 0.506 | 0.702 | -0.591 | -3.88 | 0.962 | -0.13 | -0.408 | -0.203 | 0.564 | 0.389 | 0.836 | 1.57
C=C(CCCC)/C(=C/C[C@@H](OC(=O)c1ccncc1)c1ccc(OCCO)cc1)c1cnc2ccccc2c1 | 0.711 | 0.358 | 0.686 | -1.18 (inactive) | 1.24 | 0.633 | 1.15 | 1.53 | 1.68 | 1.8 | 0.602 | -1.3 | 0.737 | 0.0142 | -0.184 | -0.096 | 0.164 | 0.168 | -0.0621 | 3.3
CC(C)N1CC=CC23O[C@@H]4/C=C\CCCOC(=O)C4[C@H]2C(=O)N(CCCO)[C@@H]3C1=O (stereo not given in full) | 2.12 | -0.201 | 0.787 | 0.073 (inactive) | -0.352 | -0.762 | -1.64 | -1.07 | -1 | 0.967 | -0.0197 | -0.597 | -1.83 | -0.311 | 0.412 | -0.14 | -0.0959 | 0.0824 | -0.0239 | -2.18
COC(=O)C(CC#Cc1ccc2c(c1)[C@]1(C(=O)N2)[C@H](C(=O)O)[C@H]2C(=O)O[C@H](c3ccccc3)[C@H](c3ccccc3)N2[C@@H]1c1ccc(OCCO)cc1)C(=O)OC | 1.53 | 0.393 | 0.799 | -1.31 (inactive) | 1.15 | 0.987 | -0.199 | 0.0514 | -0.611 | 0.117 | 0.738 | -0.555 | 0.155 | 2.16 | 0.717 | -0.0229 | 0.166 | 0.78 | 1.5 | 3.51
C[C@@H](OCc1ccccc1)C1NC(=O)[C@@]23C(=O)N[C@@H](Cc4ccccc4)C2[C@H](C)[C@@]2(C)O[C@H]2C3/C=C/C/C=C\CNC(=O)[C@@H]2CCCN2C1=O (stereo not given in full) | -0.381 | -0.308 | -0.39 | 0.253 (inactive) | 0.097 | -0.616 | -0.324 | 0.819 | 0.34 | 1.75 | -2.3 | -1.06 | -0.0437 | -1.46 | -1.23 | -0.197 | -0.138 | -0.247 | -0.417 | -0.236
C[N+](C)(C)CCCCNC(=O)[C@@H]1C[C@@H]2C(=O)NCC(=O)N2[C@@H]1c1cccc(OCCO)c1 | 0.594 | -0.365 | -0.211 | -1.49 (inactive) | 1.16 | 0.68 | 0.627 | 1.39 | 1.72 | -0.0907 | 0.299 | 0.703 | 1.08 | -0.189 | -0.131 | 0.0519 | 0.0756 | 0.145 | 1.66 | 1.89
CC(C)(C)OC(=O)CC[C@@]1(C(=O)NCc2ccccc2)N=C(c2ccc(OCCCO)cc2)O[C@@H]1c1ccccc1CN=[N+]=[N-] | 1.08 | 1.06 | 0.997 | 0.014 (inactive) | 1.16 | 1.3 | 0.0887 | 0.622 | 0.11 | 0.664 | -0.179 | -2.28 | 0.0022 | 1.61 | 0.605 | 0.164 | -0.0446 | 0.799 | 0.487 | 1.55
COC(=O)c1c2oc(c1C(=O)OC)C(=O)N[C@@H](C(C)C)Cn1nncc1C1(CCCCC1)NC(=O)N[C@H](CO)CC2 | 1.54 | -0.212 | 0.0273 | -1.44 (inactive) | -0.0613 | -0.96 | -0.193 | -0.232 | -0.074 | 0.31 | -0.683 | 0.862 | -0.0834 | 0.401 | -0.102 | -0.148 | 0.0899 | -0.0207 | 0.368 | 1.29
CC(C)[Si](C#C[Si](C(C)C)(C(C)C)C(C)C)(O[C@H](C)c1cn([C@H](C)c2ccccc2)nn1)C(C)C | 0.366 | 0.106 | 0.351 | -1.8 (inactive) | 0.597 | 0.339 | 0.292 | 0.806 | 0.538 | -0.269 | 0.946 | 0.0537 | 0.188 | 0.242 | -0.479 | -0.131 | -0.138 | 0.444 | 0.245 | 0.833
Cc1ccc(S[C@]2(C(=O)NCCN3CCOCC3)CC(=O)N(Cc3cc(C(F)(F)F)cc(C(F)(F)F)c3)[C@@H]2c2ccc(CO)cc2)cc1 | 1.71 | 0.523 | 0.866 | -0.688 (inactive) | -0.703 | -1.45 | -1.19 | -1.15 | -1.05 | 0.156 | -0.233 | -0.429 | -1.13 | -0.411 | -0.132 | -0.175 | -0.153 | 0.455 | -0.998 | -0.842
C=C(/C(=C/C[C@H](OC(C)=O)c1cccc(OCCO)c1)c1cc(C(=O)OC)ccc1OC)C(C)C | 0.86 | -0.0559 | 0.132 | -0.846 (inactive) | 0.306 | -0.116 | -0.805 | -0.948 | -0.316 | 0.576 | -0.0954 | -0.556 | -0.516 | -1 | -0.551 | -0.124 | -0.0337 | 0.209 | 0.19 | -1.33
